Source: PubChem BioAssay
AI-2 QS mod: modulators of Vibrio harveyi AI-2 quorum sensing system; Vibrio harveyi JMH597 AI-2 luminescence/OD600 ratio, 9 h; active compounds read low; strain lacks LuxN and CqsS sensors; 0 = neutral-control median; activity change, % at 7.5 µM; 300,000 tested, 0.4% active; in the data active means activity change below about -75%, passing the limit was not always enough; inconclusive means no clear call, values can overlap the other calls;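 further: luminescence divided by OD600 gain over 9 h not by final OD600 alone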
ALR inh: inhibitors of human sulfhydryl oxidase ALR. inhibition, % (no concentration beside the values). purified ALR, DTT oxidation, H2O2 HRP-luminol luminescence. P55789. AID 485317. 290,000 tested, 3.8% active;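 active means mean replicate inhibition above about 79%, with every replicate also reaching it, limit read from the data; inconclusive means only one of the two criteria met; inactive means mean below limit and not every replicate reaching it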
Target sequence (P55789 whole entry, looked up): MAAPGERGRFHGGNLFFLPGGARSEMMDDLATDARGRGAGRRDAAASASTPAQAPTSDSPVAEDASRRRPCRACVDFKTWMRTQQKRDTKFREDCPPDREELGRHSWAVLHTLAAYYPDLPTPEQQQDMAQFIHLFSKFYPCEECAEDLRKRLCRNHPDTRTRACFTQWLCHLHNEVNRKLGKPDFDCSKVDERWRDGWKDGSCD
HIF act: HIF pathway transcriptional activation; activation, % at 7.5 µM (by protocol); 300,000 tested, 0.32% active; AID 1910; U2OS HRE-luciferase reporter, luminescence; normalized: DMSO 0%, desferrioxamine 100%;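 active means mean activation of at least 10% of the iron chelator positive control signal, with at least half of replicates also reaching 10%; inconclusive means mean and replicate majority disagree about reaching 10%; inactive means mean and most replicates under 10%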
Mot1-301 SUMO: blocks SUMOylation pathway, rescuing yeast Mot1-301 growth | S. cerevisiae Mot1-301 growth rescue, ATP luminescence, 38.5C; percent above DMSO median, 100 means doubled | growth rescue, % at 18.8 µM | 320,000 tested, 1% active | AID 2716;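 active means every valid replicate shows activation above 250% relative to neutral control wells; inactive means the rest, any valid replicate at or below 250%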
JMH597 growth: retest: inhibitors of Vibrio harveyi JMH597 growth. shares compounds with AI-2 QS mod. OD600 absorbance, 9 h; lacks LuxN and CqsS sensors. growth inhibition, % at 7.5 µM. 750 tested, 1% active. AID 2726;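 active means every replicate shows growth inhibition above 50%; inconclusive means at least half, but not all, replicates pass that cutoff; inactive means fewer than half of replicates pass it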
BB721 lum counter: retest counter-screen: lowers luminescence of constitutive-QS Vibrio harveyi BB721; shares compounds with AI-2 QS mod; 9 h; inhibition, % at 7.5 µM; 750 tested, 95% active; AID 2727;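 active means inhibition above about 80% in every replicate, not just on average, limit read from the data; inconclusive means at least half of replicates past the limit, but not all; inactive means fewer than half of replicates past the limit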
BB721 growth: retest Vibrio harveyi BB721 growth inhibition; shares compounds with AI-2 QS mod; OD600 absorbance, 9 h; growth inhibition, % at 7.5 µM; 750 tested, 3% active;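 active means every replicate shows growth inhibition above 50%; inconclusive means at least half but not all replicates above 50% inhibition; inactive means under half of replicates above 50% inhibition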
AI-2 QS JMH597: Vibrio harveyi AI-2 signaling luminescence modulation – JMH597 strain, confirmation | 750 tested, 97% active | Vibrio harveyi JMH597 AI-2 quorum sensing luminescence, 9 h; luxN and CqsS knockout, AI-2 only | inhibition, % at 7.5 µM | shares compounds with AI-2 QS mod | AID 2736;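 active means every replicate shows more than 75% inhibition of signal versus neutral control wells; inconclusive means half to three quarters of replicates exceed 75% inhibition; inactive means fewer than half of replicates exceed 75% inhibition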
Numbers stand for hits; i = inactive; ? = inconclusive; nt = not tested or not shown. Rows were chosen to be rich in hits. Some 4.8% of all compounds tested hit in one or more screens of this group.

SMILES	AI-2 QS mod	ALR inh	HIF act	Mot1-301 SUMO	JMH597 growth	BB721 lum counter	BB721 growth	AI-2 QS JMH597
COC(=O)c1cc(S(=O)(=O)N(Cc2ccccc2)C(C)(C)C)c[nH]1	i	i	i	i	nt	nt	nt	nt
N#Cc1nc(-c2cccs2)oc1NCc1ccc2c(c1)OCO2	-85	i	nt	i	i	94	i	96
Clc1ccc(-c2nnc(CCc3ccccc3)o2)c(Cl)c1	-90	i	nt	i	i	97	i	98
O=C(c1ccc2c3n(nc2c1)-c1ccccc1CO3)N1CCCCC1	-84.1	i	i	i	i	88.7	i	95.1
CC1CCCCC1NC(=O)CSc1nnc(COc2ccc(Cl)cc2)o1 (configuration not stated)	i	i	i	i	nt	nt	nt	nt
Cc1cccc(NC(=O)CN2C(=O)NC3(CCCC3)C2=O)n1	i	nt	i	i	nt	nt	nt	nt
COc1ccc(/C=N/NC(=O)Cn2cnc3ccccc3c2=O)cc1OC	-91.4	i	i	i	i	96.8	i	97.5
O=C(NC(=S)Nc1ccc2oc(=O)ccc2c1)c1cccc(Cl)c1	i	i	i	i	nt	nt	nt	nt
O=C(Nc1ccc(S(=O)(=O)N2CCCC2)cc1)C1CCCCC1	-83	nt	i	i	i	93	i	96
CC(=O)Nc1ccc(S(=O)(=O)NNC(=O)c2ccc3c(c2)OCO3)cc1	i	i	i	i	nt	nt	nt	nt
CCS(=O)(=O)c1ccc2oc(Nc3cccc(OC)c3)nc2c1	?	97.3	i	nt	i	81.6	i	88.2
NC(=O)N/N=C/c1ccccc1OCc1cccc2ccccc12	i	i	i	i	nt	nt	nt	nt
COCCOC(=O)c1c(NC(=O)COC(=O)Cc2cccc(OC)c2)sc(C(N)=O)c1C	i	i	i	i	nt	nt	nt	nt
CCCOc1ccc(N2C(=O)CC(SCCN)C2=O)cc1 (configuration not stated)	-87	i	i	i	i	95	i	96
Cc1ccc2nc(-c3ccc(F)cc3)nc(SCC(=O)NCC3CCCO3)c2c1 (configuration not stated)	i	i	i	i	nt	nt	nt	nt
COc1cccc(OCc2cc(C(=O)NCc3ccc4c(c3)OCO4)no2)c1	?	i	i	i	i	91.5	?	96.2
COc1ccc(Oc2cn[nH]c2-c2ccc(O)cc2O)cc1	-90.4	i	i	i	?	96.5	?	98.2
Cc1cc(NC(=O)CN2C(=O)NC(C)(c3ccccc3)C2=O)no1 (configuration not stated)	i	i	i	i	nt	nt	nt	nt
COc1ccc(Cc2nc(-c3ccc(Cl)cc3)no2)cc1	-88.4	i	i	i	i	96.7	i	98.0
Cc1occc1C(=O)NCCCc1ccccc1	-78.3	i	i	i	i	87.3	i	90.7
COc1ccc(/C=N/Nc2ccc(C(=O)O)cc2)cc1OC	-93.1	nt	i	i	i	96.0	i	97.4
C(=N\c1ncnc2sccc12)/NOCc1ccccc1	-94.7	i	i	i	i	97.7	i	98.3
N#Cc1nc(-c2ccccc2F)oc1NCc1ccccc1	-90	i	i	i	i	96	i	97
CC(C)c1ccc(CNC(=O)CCc2ccccc2)cc1	-89	i	i	i	i	96	i	97
CC1(c2ccccc2)NC(=O)N(CC(=O)NC(=O)NCc2ccco2)C1=O (configuration not stated)	-82	i	i	i	i	88	i	92
SMILES	AI-2 QS mod	ALR inh	HIF act	Mot1-301 SUMO	JMH597 growth	BB721 lum counter	BB721 growth	AI-2 QS JMH597
CC(=O)Nc1ccc(S(=O)(=O)NNC(=O)COc2ccc(C)cc2)cc1	i	i	i	i	nt	nt	nt	nt
COc1ccc(NCc2cc(=O)oc3cc(NC(C)=O)ccc23)cc1	-81.5	nt	i	i	i	88.1	i	92.5
Cc1ccc(CNC(=O)CCc2ccccc2)cc1	-81	i	i	i	i	93	i	94
COC(=O)CCCC1=CC2=CC(=O)C(C)(OC(=O)c3cccs3)C(=O)C2=CN1Cc1ccccc1 (configuration not stated)	i	i	i	i	nt	nt	nt	nt
COc1ccc(CCc2nnc(NS(C)(=O)=O)s2)cc1	i	i	i	i	nt	nt	nt	nt
COc1ccc(-c2nnn(CC(=O)NCc3ccc4c(c3)OCO4)n2)cc1OC	i	i	i	i	nt	nt	nt	nt
Fc1ccc(CSc2nnc(-c3cccs3)o2)cc1	-89.3	i	i	i	i	96.8	i	97.3
Clc1ccc(CSc2snnc2-c2ccccc2)cc1	i	i	i	i	nt	nt	nt	nt
N/C(=N\OC(=O)CCc1ccccc1)c1ccccc1Cl	-85.5	nt	i	i	i	92.1	i	92.5
Cc1ccc2nc(NC(=O)COC(=O)c3ccc(Br)o3)sc2c1	nt	i	nt	i	nt	nt	nt	nt
Cc1c(C)c2ccc(OCC(=O)N3CCN(c4ccc(F)cc4)CC3)c(C)c2oc1=O	i	i	i	i	nt	nt	nt	nt
CCC(C)Sc1cc(C)c(C#N)c2nc3ccccc3n12 (configuration not stated)	i	nt	i	i	nt	nt	nt	nt
Cc1cc(C)cc(NC(=O)[C@@H](NC(=O)c2ccco2)C(C)C)c1	i	i	i	i	nt	nt	nt	nt
CSc1c(CN2CCN(C)CC2)c2ccccc2n1C	i	i	i	i	nt	nt	nt	nt
CC(=O)c1cccc(NC(=O)c2cccc(NC(=O)c3ccco3)c2)c1	i	i	i	i	nt	nt	nt	nt
CC1(c2ccccc2)NC(=O)N(CC(=O)Nc2ccc([N+](=O)[O-])cc2)C1=O (configuration not stated)	-89	i	i	i	i	97	i	98
COC(=O)/C=C/C(=O)Nc1ccc(O)c(Cl)c1	-93.0	99.6	i	i	i	95.9	i	95.5
Cc1ccccc1NCCC(=O)Nc1ccc(Cl)cc1	-84	98	i	i	i	97	i	97
COc1cc(/C=C(\C#N)C(=O)Nc2cccc(C(=O)O)c2)ccc1OCc1ccc(C)cc1	i	i	i	i	nt	nt	nt	nt
CC1SC(C)C(=O)N(CC(=O)Nc2ccc([N+](=O)[O-])cc2)C1=O (configuration not stated)	-94	i	i	i	i	99	i	99
Cc1ccc(-c2nc3ccccn3c2C=O)cc1	i	i	i	i	nt	nt	nt	nt
CC(=O)CSc1ncnc2sc3c(c12)CCC(C)C3 (configuration not stated)	i	i	i	i	nt	nt	nt	nt
O=C(CN1C(=O)c2ccccc2S1(=O)=O)Nc1ccc(S(=O)(=O)N2CCCCC2)cc1	-85	i	i	i	i	96	i	98
Cc1ccc2nc3n(c(=O)c2c1)-c1ccccc1C(=O)NC3Cc1ccccc1 (configuration not stated)	nt	i	nt	i	nt	nt	nt	nt
O=C(Cn1nnc2ccccc21)Nc1ccc([N+](=O)[O-])cc1	-92	i	i	i	i	99	i	99
Cc1nc(C)c(C(=O)Nc2ccc(Oc3ccccc3)cc2)o1	-82.8	i	i	i	i	90.6	i	94.0
Cc1ccc(CCC(=O)Nc2ccc(C#N)cc2)o1	-80	i	i	i	i	90	i	93
O=C(NCCc1c[nH]c2ccccc12)c1ccc2c(c1)OCO2	-85	i	i	i	i	93	i	97
